Measured values: PubChem BioAssay (NCI)
About 83,000 compounds went through this panel and 20% of them were active in at least one assay; those are over-represented in the sample as a whole.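 Negative percent growth values reflect cell death: -40 means 40% of the cells present at the start died, and -100 means all died.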 Calls of active or inactive are those of the source. The calls were made as follows: active = growth percent below 10; inactive = the rest.

Legend:
Assay in all cases: NCI-60 one-dose screen, 48 h (100 = growth as untreated, 0 = no growth, -100 = all killed)
SR leukemia = details: 10 µM unless noted
RPMI-8226 leukemia = details: 10 µM unless noted
OVCAR-8 ovarian = details: 10 µM unless noted
OVCAR-5 ovarian = details: 10 µM unless noted
OVCAR-4 ovarian = details: 10 µM unless noted
SK-OV-3 ovarian = details: 10 µM unless noted
IGROV1 ovarian = details: 10 µM unless noted
OVCAR-3 ovarian = details: 10 µM unless noted
NCI/ADR-RES ovarian = details: 10 µM unless noted
T-47D breast = details: 10 µM unless noted
BT-549 breast = details: 10 µM unless noted
MDA-MB-435 melanoma = details: 10 µM unless noted
MCF7 breast = details: 10 µM unless noted
HCT-116 colon = details: 10 µM unless noted
HCC-2998 colon = details: 10 µM unless noted
KM12 colon = details: 10 µM unless noted
SW-620 colon = details: 10 µM unless noted
HS 578T breast = details: 10 µM

Measured: growth

CN(C)c1ccc(/C=C(\C#N)c2nc3ccccc3n2C)cc1
inactive: SR leukemia 29.2% | RPMI-8226 leukemia 15.8% | OVCAR-8 ovarian 40.3% | OVCAR-5 ovarian 64.3% | OVCAR-4 ovarian 55.2% | SK-OV-3 ovarian 34.8% | IGROV1 ovarian 32.3% | NCI/ADR-RES ovarian 27.6% | T-47D breast 40.2% | BT-549 breast 39.7% | MCF7 breast 17.9% | HCT-116 colon 33.2% | HCC-2998 colon 61.3% | KM12 colon 26.2%
active: OVCAR-3 ovarian -8.87% | MDA-MB-435 melanoma -26.2%

CNC(=O)c1ccccc1Sc1ccc2c(/C=C/c3ccccn3)n[nH]c2c1
active: T-47D breast -12.4%
inactive: SR leukemia 10.4% | RPMI-8226 leukemia 25.2% | OVCAR-8 ovarian 28.4% | OVCAR-5 ovarian 41.4% | OVCAR-4 ovarian 34.2% | SK-OV-3 ovarian 44.5% | IGROV1 ovarian 23.1% | OVCAR-3 ovarian 52.7% | NCI/ADR-RES ovarian 36.9% | BT-549 breast 16.2% | MDA-MB-435 melanoma 39% | MCF7 breast 35.2% | HCT-116 colon 29.9% | HCC-2998 colon 68.9% | KM12 colon 17.2%

NC(N)=N/N=C\c1cccc(OCc2ccccc2)c1
inactive: SR leukemia 19.4% | RPMI-8226 leukemia 69.6% | OVCAR-8 ovarian 89.3% | OVCAR-5 ovarian 85.3% | OVCAR-4 ovarian 64.3% | SK-OV-3 ovarian 81.6% | IGROV1 ovarian 74.7% | OVCAR-3 ovarian 79.1% | NCI/ADR-RES ovarian 76.5% | T-47D breast 26.6% | BT-549 breast 94.1% | MDA-MB-435 melanoma 35.1% | SW-620 colon 36% | MCF7 breast 47.2% | HCT-116 colon 41.9% | KM12 colon 68.3%
active: HCC-2998 colon 4.51%

Cn1c(=O)c2[nH]c(Cc3ccc4c(c3)OCO4)nc2n(C)c1=O
inactive: SR leukemia 120% | RPMI-8226 leukemia 88.8% | OVCAR-8 ovarian 105% | OVCAR-5 ovarian 90.5% | OVCAR-4 ovarian 88.2% | SK-OV-3 ovarian 107% | IGROV1 ovarian 106% | OVCAR-3 ovarian 104% | NCI/ADR-RES ovarian 107% | T-47D breast 99.8% | BT-549 breast 103% | MDA-MB-435 melanoma 107% | SW-620 colon 99.8% | MCF7 breast 97.7% | HCT-116 colon 105% | HCC-2998 colon 109% | KM12 colon 108%

NC(N)=N/N=C\c1ccc(OCc2ccccc2)cc1
active: MDA-MB-435 melanoma 9.55%
inactive: SR leukemia 75.4% | RPMI-8226 leukemia 83.4% | OVCAR-8 ovarian 89.1% | OVCAR-5 ovarian 82.8% | OVCAR-4 ovarian 56.8% | SK-OV-3 ovarian 77.1% | IGROV1 ovarian 77.7% | OVCAR-3 ovarian 74.4% | NCI/ADR-RES ovarian 80% | T-47D breast 35.7% | BT-549 breast 89.3% | SW-620 colon 73.9% | MCF7 breast 17.3% | HCT-116 colon 61% | HCC-2998 colon 82.3% | KM12 colon 58.8%

Cc1cc(C#Cc2ccccc2)ccc1-n1c(/C=C/c2ccc(F)cc2)nc2ccccc2c1=O
inactive: SR leukemia 64.8% | RPMI-8226 leukemia 25.6% | OVCAR-8 ovarian 90.6% | OVCAR-5 ovarian 106% | OVCAR-4 ovarian 57.6% | SK-OV-3 ovarian 89.9% | IGROV1 ovarian 95.2% | HS 578T breast 93.3% | NCI/ADR-RES ovarian 83.3% | T-47D breast 41% | BT-549 breast 90.4% | MDA-MB-435 melanoma 66.9% | SW-620 colon 47.8% | MCF7 breast 38.8% | HCT-116 colon 46% | HCC-2998 colon 86.6%

CC(C)CC(NC(=O)C(CCCN=C(N)N)NC(=O)OCc1ccccc1)C(=O)NC(CNC(=O)/C=C/c1ccccc1)C(C)C (stereo unspecified)
inactive: SR leukemia 98.3% | RPMI-8226 leukemia 96% | OVCAR-8 ovarian 106% | OVCAR-5 ovarian 89.3% | OVCAR-4 ovarian 95.8% | SK-OV-3 ovarian 117% | IGROV1 ovarian 88.3% | OVCAR-3 ovarian 105% | T-47D breast 96.2% | BT-549 breast 107% | MDA-MB-435 melanoma 97.5% | SW-620 colon 105% | MCF7 breast 91% | HCT-116 colon 102% | HCC-2998 colon 137% | KM12 colon 105%

COc1ccc(C2C3CCc4ccccc4C3=NN2C(=O)c2cc(OC)c(OC)c(OC)c2)cc1O (stereo unspecified)
inactive: SR leukemia 64.2% | RPMI-8226 leukemia 45.7% | OVCAR-8 ovarian 99.4% | OVCAR-5 ovarian 101% | OVCAR-4 ovarian 103% | SK-OV-3 ovarian 88% | IGROV1 ovarian 46.6% | OVCAR-3 ovarian 109% | NCI/ADR-RES ovarian 102% | T-47D breast 87% | BT-549 breast 89% | MDA-MB-435 melanoma 96.2% | MCF7 breast 95.8% | HCT-116 colon 104% | HCC-2998 colon 110% | KM12 colon 109%

Cc1cc(N=Nc2ccc(-c3ccc(N=Nc4ccc(O)c(C(=O)O)c4)cc3)cc2)c(N)c(N=Nc2ccc(C(=O)O)cc2)c1N
inactive: SR leukemia 75.9% | RPMI-8226 leukemia 67.1% | OVCAR-8 ovarian 90.8% | OVCAR-5 ovarian 100% | OVCAR-4 ovarian 97.1% | SK-OV-3 ovarian 103% | IGROV1 ovarian 83.3% | OVCAR-3 ovarian 93.1% | NCI/ADR-RES ovarian 97.7% | T-47D breast 78.6% | BT-549 breast 67.3% | MDA-MB-435 melanoma 99.5% | SW-620 colon 95.6% | MCF7 breast 97.6% | HCT-116 colon 65.5% | HCC-2998 colon 87.7% | KM12 colon 92.1%

COc1ccc(-c2cn(-c3cccc(C(=O)/C=C/c4ccc(O)c(OC)c4)c3)c(=O)[nH]2)cc1
active: SR leukemia 7.01% | RPMI-8226 leukemia -40.4% | IGROV1 ovarian -32.8% | OVCAR-3 ovarian -1.7% | BT-549 breast 4.04% | HCT-116 colon -35.4% | KM12 colon -58.7%
inactive: OVCAR-8 ovarian 11.7% | OVCAR-5 ovarian 33% | OVCAR-4 ovarian 33.6% | SK-OV-3 ovarian 53.6% | NCI/ADR-RES ovarian 12.7% | T-47D breast 32.1% | MDA-MB-435 melanoma 20.5% | MCF7 breast 15.2% | HCC-2998 colon 17.5%

CCC(=O)NC(O)C(Cl)(Cl)C(C)Cl (stereo unspecified)
inactive: SR leukemia 105% | RPMI-8226 leukemia 105% | OVCAR-8 ovarian 98.1% | OVCAR-5 ovarian 105% | OVCAR-4 ovarian 109% | SK-OV-3 ovarian 107% | IGROV1 ovarian 99.6% | OVCAR-3 ovarian 105% | NCI/ADR-RES ovarian 96.3% | T-47D breast 85.4% | MDA-MB-435 melanoma 96.8% | SW-620 colon 105% | MCF7 breast 90.3% | HCT-116 colon 103% | HCC-2998 colon 101% | KM12 colon 103%

Cc1ccccc1N1C(c2ccccc2)=NNC12C=CC(=O)c1c(O)cccc12 (stereo unspecified)
inactive: SR leukemia 97% | RPMI-8226 leukemia 83.8% | OVCAR-8 ovarian 60.1% | OVCAR-5 ovarian 83.8% | OVCAR-4 ovarian 61.3% | SK-OV-3 ovarian 74.4% | IGROV1 ovarian 93.2% | OVCAR-3 ovarian 60.5% | NCI/ADR-RES ovarian 72.5% | T-47D breast 87.7% | BT-549 breast 77% | SW-620 colon 98.6% | MCF7 breast 73.5% | HCT-116 colon 66.5% | HCC-2998 colon 90.3% | KM12 colon 77.6%
active: MDA-MB-435 melanoma -89.5%

CCCCOc1ncnc2nc[nH]c12
inactive: SR leukemia 88.7% | RPMI-8226 leukemia 95.4% | OVCAR-8 ovarian 99.4% | OVCAR-5 ovarian 103% | OVCAR-4 ovarian 102% | SK-OV-3 ovarian 107% | IGROV1 ovarian 124% | HS 578T breast 100% | NCI/ADR-RES ovarian 105% | T-47D breast 107% | BT-549 breast 97.6% | MDA-MB-435 melanoma 111% | SW-620 colon 108% | MCF7 breast 96.9% | HCT-116 colon 101% | HCC-2998 colon 111%

CC(=O)[C@H]1CC[C@H]2[C@@H]3CC[C@H]4CC=CC[C@]4(C)[C@H]3CC[C@]12C
inactive: SR leukemia 68.9% | RPMI-8226 leukemia 65.5% | OVCAR-8 ovarian 94.3% | OVCAR-5 ovarian 87% | OVCAR-4 ovarian 89.9% | SK-OV-3 ovarian 101% | IGROV1 ovarian 93.9% | OVCAR-3 ovarian 122% | NCI/ADR-RES ovarian 98.9% | T-47D breast 95.2% | BT-549 breast 102% | MDA-MB-435 melanoma 101% | SW-620 colon 101% | MCF7 breast 114% | HCT-116 colon 84.8% | HCC-2998 colon 97.2% | KM12 colon 113%

CCCCCCCCCCCCCC[N+](C)(C)CCCCCCCCCCCCCC
inactive: SR leukemia 35.7% | RPMI-8226 leukemia 12.6% | OVCAR-8 ovarian 49.6% | OVCAR-5 ovarian 79.9% | OVCAR-4 ovarian 62% | SK-OV-3 ovarian 85.5% | OVCAR-3 ovarian 87.5% | NCI/ADR-RES ovarian 104% | T-47D breast 57.5% | BT-549 breast 92.3% | MDA-MB-435 melanoma 39.4% | SW-620 colon 76% | MCF7 breast 77.3% | HCT-116 colon 51.4% | HCC-2998 colon 62.1% | KM12 colon 76.2%
active: IGROV1 ovarian 9.59%

COc1cccc(NC(=O)c2c(-c3ccccc3)c(-c3ccccc3)n[nH]c2=O)c1
inactive: SR leukemia 88.3% | RPMI-8226 leukemia 86.1% | OVCAR-8 ovarian 103% | OVCAR-5 ovarian 97.8% | OVCAR-4 ovarian 86% | SK-OV-3 ovarian 99.5% | IGROV1 ovarian 105% | OVCAR-3 ovarian 107% | T-47D breast 87.5% | BT-549 breast 102% | MDA-MB-435 melanoma 98% | SW-620 colon 98.7% | MCF7 breast 95.9% | HCT-116 colon 94.9% | HCC-2998 colon 94.4% | KM12 colon 103%

COc1ccc(/C(=C\c2cc(OC)c(OC)c(OC)c2)C(=O)Nc2nc3ccc(Cl)cc3s2)cc1
inactive: SR leukemia 76.4% | RPMI-8226 leukemia 80.8% | OVCAR-8 ovarian 94.1% | OVCAR-5 ovarian 97.2% | OVCAR-4 ovarian 104% | SK-OV-3 ovarian 98.4% | IGROV1 ovarian 106% | HS 578T breast 100% | NCI/ADR-RES ovarian 92% | T-47D breast 86.7% | BT-549 breast 98.3% | MDA-MB-435 melanoma 100% | SW-620 colon 105% | MCF7 breast 98.9% | HCT-116 colon 86.8% | HCC-2998 colon 104% | KM12 colon 94.2%

Oc1ccc(Cl)cc1-c1cc(-c2ccccc2Cl)[nH]n1
inactive: SR leukemia 41.9% | RPMI-8226 leukemia 42.3% | OVCAR-8 ovarian 71.1% | OVCAR-5 ovarian 87.9% | OVCAR-4 ovarian 13.3% | SK-OV-3 ovarian 76.9% | IGROV1 ovarian 34.2% | OVCAR-3 ovarian 21.2% | T-47D breast 11.1% | BT-549 breast 76.2% | MDA-MB-435 melanoma 48.1% | SW-620 colon 74.7% | HCT-116 colon 55.8% | HCC-2998 colon 31.1% | KM12 colon 19.7%
active: MCF7 breast 9.57%
